According to PubChem BioAssay AID1159580 (chemical genetic matrix, 2015):
Where “and” joins values, the source holds several entries; their conditions need not be identical. Equal values may be shown once. Among all 5,500 compounds or so, about 2,000 (36%) were called active. Roughly 18% stayed inconclusive and do not appear here. No stated cut-off is given here; in the data, active means normalized growth mostly below about 0.91 (no sharp cut-off); inconclusive means no clear call, values can overlap the other calls; inactive means mostly above about 0.92. The list shows a part of the results.

Test: chemical genetic growth profiling, strain panel (AID 1159580);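 further: tested at 20 µM; growth read once vehicle control cultures reached saturation at 30 °C; 1 = growth at the plate median or of vehicle wells; lower values mean less growth of the strain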
Conditions: growth OD

Measured: normalized growth

CC[C@H]1OC(=O)[C@H](C)[C@@H](O[C@H]2C[C@@](C)(OC)[C@@H](O)[C@H](C)O2)[C@H](C)[C@@H](O[C@@H]2O[C@H](C)C[C@H](N(C)C)[C@H]2O)[C@](C)(O)C[C@@H](C)CN(C)[C@H](C)[C@@H](O)[C@]1(C)O
inactive: S. cerevisiae deletion strains, locus YAL013W, strain DEP1, hits give low values 0.993 | S. cerevisiae deletion strains, locus YBR021W, strain FUR4, hits give low values 0.96 | S. cerevisiae deletion strains, locus YBR229C, strain ROT2, hits give low values 0.988 | S. cerevisiae deletion strains, locus YCL029C, strain bik1, hits give low values 0.962 | S. cerevisiae deletion strains, locus YDL035C, strain GPR1, hits give low values 0.969 | S. cerevisiae deletion strains, locus YDL074C, strain BRE1, hits give low values 1.01 | S. cerevisiae deletion strains, locus YDL101C, strain DUN1, hits give low values 0.987 | S. cerevisiae deletion strains, locus YDL134C, strain PPH21, hits give low values 0.993 | S. cerevisiae deletion strains, locus YDL185W, strain tfp1, hits give low values 0.962 | S. cerevisiae deletion strains, locus YDL192W, strain arf1, hits give low values 0.96 | S. cerevisiae deletion strains, locus YDR101C, strain arx1, hits give low values 0.972 | S. cerevisiae deletion strains, locus YDR150W, strain NUM1, hits give low values 1 | S. cerevisiae deletion strains, locus YDR162C, strain NBP2, hits give low values 1.01 | S. cerevisiae deletion strains, locus YDR318W, strain mcm21, hits give low values 0.948 | S. cerevisiae deletion strains, locus YDR388W, hits give low values 0.978 | S. cerevisiae deletion strains, locus YDR502C, strain sam2, hits give low values 0.984 | S. cerevisiae deletion strains, locus YEL061C, strain CIN8, hits give low values 0.996 | S. cerevisiae deletion strains, locus YER110C, hits give low values 0.972 | S. cerevisiae deletion strains, locus YER155C, strain BEM2, hits give low values 0.991 | S. cerevisiae deletion strains, locus YER167W, strain BCK2, hits give low values 0.964 | S. cerevisiae deletion strains, locus YGL078C, strain dbp3, hits give low values 0.979 | S. cerevisiae deletion strains, locus YGL086W, strain mad1, hits give low values 0.951 | S. cerevisiae deletion strains, locus YGL248W, strain PDE1, hits give low values 0.992 | S. cerevisiae deletion strains, locus YGR078C, strain PAC10, hits give low values 1.02 | S. cerevisiae deletion strains, locus YGR135W, strain pre9, hits give low values 0.986 | S. cerevisiae deletion strains, locus YGR229C, strain SMI1, hits give low values 0.988 | S. cerevisiae deletion strains, locus YGR252W, strain gcn5, hits give low values 0.876 | S. cerevisiae deletion strains, locus YHR030C, strain SLT2, hits give low values 0.988 and 0.962 | S. cerevisiae deletion strains, locus YHR079C, strain IRE1 (second series), hits give low values 0.965 | S. cerevisiae deletion strains, locus YHR079C, strain IRE1, hits give low values 0.965 | S. cerevisiae deletion strains, locus YHR094C, strain hxt1, hits give low values 0.969 | S. cerevisiae deletion strains, locus YHR129C, strain ARP1, hits give low values 0.996 | S. cerevisiae deletion strains, locus YHR200W, strain rpn10, hits give low values 0.977 | S. cerevisiae deletion strains, locus YIL066C, strain RNR3, hits give low values 0.987 | S. cerevisiae deletion strains, locus YIL073C, strain SPO22, hits give low values 0.895 | S. cerevisiae deletion strains, locus YIL125W, strain kgd1, hits give low values 0.983 | S. cerevisiae deletion strains, locus YIR030C, strain dcg1, hits give low values 0.975 | S. cerevisiae deletion strains, locus YJL095W, strain BCK1, hits give low values 1.03 and 0.999 | S. cerevisiae deletion strains, locus YJL134W, strain LCB3, hits give low values 0.992 | S. cerevisiae deletion strains, locus YJL168C, strain set2, hits give low values 0.979 | S. cerevisiae deletion strains, locus YJL187C, strain SWE1 (second series), hits give low values 0.993 | S. cerevisiae deletion strains, locus YJR043C, strain POL32, hits give low values 0.966 | S. cerevisiae deletion strains, locus YJR066W, strain TOR1, hits give low values 0.956 | S. cerevisiae deletion strains, locus YJR075W, strain HOC1, hits give low values 1 | S. cerevisiae deletion strains, locus YKL009W, strain mrt4, hits give low values 0.992 | S. cerevisiae deletion strains, locus YKL068W, hits give low values 0.995 | S. cerevisiae deletion strains, locus YKL085W, strain MDH1 (second series), hits give low values 0.974 | S. cerevisiae deletion strains, locus YKL085W, strain MDH1, hits give low values 0.974 | S. cerevisiae deletion strains, locus YKL190W, strain CNB1, hits give low values 0.996 | S. cerevisiae deletion strains, locus YKR001C, strain vps1, hits give low values 0.961 | S. cerevisiae deletion strains, locus YLR039C, strain RIC1, hits give low values 0.965 | S. cerevisiae deletion strains, locus YLR058C, strain SHM2, hits give low values 0.992 | S. cerevisiae deletion strains, locus YLR102C, strain apc9, hits give low values 0.976 | S. cerevisiae deletion strains, locus YLR113W, strain HOG1, hits give low values 0.986 | S. cerevisiae deletion strains, locus YLR262C, strain YPT6, hits give low values 0.999 | S. cerevisiae deletion strains, locus YLR268W, strain sec22, hits give low values 0.994 | S. cerevisiae deletion strains, locus YLR330W, strain CHS5, hits give low values 0.991 | S. cerevisiae deletion strains, locus YLR342W, strain FKS1 (second series), hits give low values 0.963 | S. cerevisiae deletion strains, locus YLR371W, strain rom2, hits give low values 0.964 | S. cerevisiae deletion strains, locus YLR418C, strain cdc73, hits give low values 1.03 | S. cerevisiae deletion strains, locus YML016C, strain PPZ1, hits give low values 0.991 | S. cerevisiae deletion strains, locus YML032C, strain rad52, hits give low values 0.942 | S. cerevisiae deletion strains, locus YML124C, strain tub3, hits give low values 0.984 | S. cerevisiae deletion strains, locus YMR078C, strain ctf18, hits give low values 0.964 | S. cerevisiae deletion strains, locus YMR223W, strain ubp8, hits give low values 0.949 | S. cerevisiae deletion strains, locus YMR263W, strain SAP30, hits give low values 1 | S. cerevisiae deletion strains, locus YMR307W, strain GAS1, hits give low values 0.788 | S. cerevisiae deletion strains, locus YNL067W, strain RPL9B, hits give low values 1.01 | S. cerevisiae deletion strains, locus YNL128W, strain TEP1, hits give low values 1 | S. cerevisiae deletion strains, locus YNL153C, strain GIM3, hits give low values 1.03 | S. cerevisiae deletion strains, locus YNL183C, strain NPR1, hits give low values 0.92 | S. cerevisiae deletion strains, locus YNL233W, strain BNI4, hits give low values 1.01 | S. cerevisiae deletion strains, locus YNL250W, strain rad50, hits give low values 0.978 | S. cerevisiae deletion strains, locus YNL271C, strain bni1, hits give low values 0.976 | S. cerevisiae deletion strains, locus YNL298W, strain CLA4, hits give low values 0.972 | S. cerevisiae deletion strains, locus YNL307C, strain MCK1, hits give low values 0.945 | S. cerevisiae deletion strains, locus YNL322C, strain KRE1, hits give low values 0.995 | S. cerevisiae deletion strains, locus YNR052C, strain pop2, hits give low values 0.957 | S. cerevisiae deletion strains, locus YOL006C, strain TOP1, hits give low values 0.951 | S. cerevisiae deletion strains, locus YOL012C, strain htz1 1.44 | S. cerevisiae deletion strains, locus YOL147C, strain pex11, hits give low values 0.981 | S. cerevisiae deletion strains, locus YOR061W, strain CKA2, hits give low values 0.972 | S. cerevisiae deletion strains, locus YOR069W, strain VPS5, hits give low values 0.989 | S. cerevisiae deletion strains, locus YOR136W, strain idh2, hits give low values 0.969 | S. cerevisiae deletion strains, locus YOR144C, strain elg1, hits give low values 0.976 | S. cerevisiae deletion strains, locus YOR184W, strain ser1, hits give low values 0.973 | S. cerevisiae deletion strains, locus YOR231W, strain MKK1, hits give low values 0.968 | S. cerevisiae deletion strains, locus YOR316C, strain cot1, hits give low values 0.978 | S. cerevisiae deletion strains, locus YPL055C, strain LGE1, hits give low values 1.01 | S. cerevisiae deletion strains, locus YPL241C, strain CIN2, hits give low values 0.994 | S. cerevisiae deletion strains, locus YPL256C, strain CLN2, hits give low values 0.963 | S. cerevisiae deletion strains, locus YPR119W, strain clb2, hits give low values 0.981 | S. cerevisiae deletion strains, locus YPR141C, strain kar3, hits give low values 0.98 | S. cerevisiae deletion strains, locus YPR163C, strain tif3, hits give low values 0.974 | S. cerevisiae deletion strains, locus YPR167C, strain met16, hits give low values 0.984 | S. cerevisiae deletion strains, strain wtn01, hits give low values 0.978 | S. cerevisiae strains, strain wild type, hits give low values 0.982
